PubChem BioAssay AID652104 (National Center for Advancing Translational Sciences (NCATS), 2013)
Screen size: about 410,000 compounds; about 7,200 (1.8%) were called active. About 7% were inconclusive and are not listed. What follows is part of a selection rich in actives, with near analogues and random picks from the rest. Entries that show only a call come without a potency. Values without a mark were called inactive. Calls follow the shape of the dose curve; as a rule, active = well fitted activation curve with a large enough effect; inconclusive = small, poorly fitted or top-dose-only effect, or another doubt; inactive = no such curve, though single readings can be large or run the other way.

experiment: qHTS of TDP-43 Inhibitors; conditions: TDP-43 expressing yeast growth rescue, BacTiter-Glo, 24 h; series mostly up to 46.1 µM; also: nearly all actives have a fitted effect of over 50% in size
Procedure, shortened: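 Growth rescue of TDP-43-toxic yeast measured as ATP luminescence (BacTiter-Glo). Cells grown to mid-log in raffinose, induced in galactose at OD600=0.02, exposed to compound 24 hr at 30 deg C.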
Potency is read from the fitted curve at half-maximal effect.

Compound	Potency	growth rescue (activation)
O=C(Cc1ccccc1)NCC1OCCc2ccccc21 (stereo unspecified)	inactive	
Cc1cccc(NS(=O)(=O)c2ccc([N+](=O)[O-])cc2)n1	inactive	
CC(=O)Nc1ccc(NC(=O)COc2ccccc2C(=O)Nc2cccc(Cl)c2Cl)cc1	inactive	
COc1ccc2c(C)c(CCC(=O)NCc3ccc(OC)c(OC)c3)c(=O)oc2c1	inactive	
COC(=O)c1ccc2nc(-c3ccc(F)cc3)c(Cc3ccc(C)cc3)n2c1	inactive	
CCC(=O)Nc1ccc2nc(SCC(=O)N3CCc4ccccc43)sc2c1	inactive	
CC(Nc1ccc(-c2nc(-c3ccco3)no2)cc1[N+](=O)[O-])c1ccccc1 (stereo unspecified)	inactive	
COc1ccc(Nc2ncc3c(n2)CCN(C(=O)OC(C)(C)C)C3)cc1	14.1 µM (active)	
Cc1cc2nc(-c3ccco3)c(Cc3cccc(F)c3)n2c(C)c1Br	3.16 µM (active)	
Nc1ccc2c(c1)C(O)c1ccc(Cl)cc1-2 (stereo unspecified)	20 µM (active)	
CCOC(=O)c1ccc(NC(=O)Cn2c(=O)cc(C)c3c(C)nn(-c4cccc(F)c4)c32)cc1	inactive	
CCc1cc2c(NC(Cc3ccccc3)C(=O)O)ncnc2s1 (stereo unspecified)	inactive	
O=C(Nc1ccc2c(c1)OCO2)C1CC(c2c(F)cccc2Cl)=NO1 (stereo unspecified)	10 µM (active)	
CCc1cnc2c(c1SCC(=O)N1CCC(C)CC1)c(=O)n(C)c(=O)n2C	inactive	
Cc1ccc(N2CC(c3nnc(Cc4ccccc4Cl)o3)CC2=O)cc1 (stereo unspecified)	inactive	
CCOc1cc(C(=O)Nc2nnc3n2CCS3)cc(OCC)c1OCC	inactive	
COc1ccc(S(=O)(=O)N2CCOCC2)c(C)c1C	inactive	
COc1ccccc1NC(=O)CCC(=O)N1CC(C)Oc2ccc(C)cc21 (stereo unspecified)	inactive	
CCCn1c2ccccc2c2cnn(CC(=O)NCC3CCN(Cc4ccc(C)cc4)CC3)c(=O)c21	inactive	
COc1ccc(-c2nc3cnccn3c2NC(C)(C)CC(C)(C)C)cc1O	inactive	
CCOc1ccc(S(=O)(=O)N2CCN(C(=S)NCC3CCCO3)CC2)cc1 (stereo unspecified)	inactive	

Compound	Potency	growth rescue (activation)
CCN1CCN(C2CCCCC2NS(=O)(=O)c2ccc(Cl)cc2)CC1 (stereo unspecified)	inactive	
CC(c1ccco1)N(C(=O)Nc1ccccc1)C1CCCCC1 (stereo unspecified)	inactive	
COc1ccc(OC)c(-c2csc(-c3c(N)c(C(=O)c4ccccc4)n4ccccc34)n2)c1	inactive	
CCCCNC(=O)c1ccc2c(c1)NC(=O)C(C(C)C)N2 (stereo unspecified)	inactive	
Cc1cc(C)c(-c2n[nH]c3c2C(c2ccccc2F)N(CCO)C3=O)c(O)c1 (stereo unspecified)	inactive	
Cc1cccc(CSc2nc3ccncc3n2Cc2ccc(C(=O)O)cc2)c1	inactive	
COc1ccc(CCNC(=O)c2ccc3c(c2)nc(C)n3-c2ccc(Br)cc2)cc1OC	inactive	
Cc1ccc(C)c(Cn2c(C(=O)O)c(CNCc3cccs3)c3ccccc32)c1	inactive	
COc1ccc(C)cc1S(=O)(=O)Nc1cccc(Cl)c1Cl	inactive	
CCCCOc1ccc(NC(=O)CSCC(=O)OCC)cc1	12.6 µM (active)	
Cc1cc(C)cc(-n2c(SCC(=O)NCC3CCCO3)nc3c([nH]c4ccccc43)c2=O)c1 (stereo unspecified)	inactive	
COCCNC(=O)c1ccc2c(c1)N=C(C)c1cc(C)ccc1S2	inactive	
CC(C)c1ccc(NC(=O)Cn2nnc(C(=O)NCCc3ccccc3)c2N)cc1	inactive	
CCOC(=O)c1ccc(N2C(=O)CC(Sc3nc(O)c(CC)c(=O)[nH]3)C2=O)cc1 (stereo unspecified)	inactive	
Cc1ccc(-c2nc(CSCC(=O)NC3CCN(Cc4ccccc4)CC3)c(C)o2)cc1	inactive	
O=C(NCCc1ccccc1)c1ccc2c(c1)N(Cc1ccc(F)cc1)C(=O)c1ccccc1S2(=O)=O	inactive	
CCOc1ccc(NC(=O)c2cnn(-c3ccccc3)c2-n2cccc2)cc1		-9.72% [at 9.22 µM]
Cc1ccc(C(=O)N2c3ncnn3C3(CCCCC3)[C@@H]3CCCC[C@@H]32)cc1	22.4 µM (active)	
O=C(Nc1ccccc1N1CCCCC1)c1cccc(F)c1	12.6 µM (active)	
O=C(CCn1ccc2cc(S(=O)(=O)N3CCCC3)ccc21)NCc1cccc(Cl)c1	inactive	
CSc1nc(-c2ccc(F)cc2)nc2c1Cc1c(CO)cnc(C)c1O2	inactive	

Compound	Potency	growth rescue (activation)
CCOC(=O)C1CCN(c2ncnc3c2c(-c2ccccc2)cn3-c2cccc(C)c2)CC1	inactive	
CCOC(=O)c1ccc(NC(=O)c2ncn(-c3ccccc3)n2)cc1	inactive	
Cc1cc(Cl)ccc1NC(=O)Cc1ccc(NC(=O)N2CCCCc3ccccc32)cc1	inactive	
COc1cc(C(=O)N2CCN(C(=O)COc3cccc(C)c3)CC2)cc(OC)c1OC	inactive	
Cc1cc(C)cc(Nc2ncnc3onc(-c4ccc(F)cc4)c23)c1	inactive	
Cc1cc(C(=O)CCl)c(C)n1CC1COc2ccccc2O1 (stereo unspecified)	20 µM (active)	
CC(C)Oc1ccc(CNC(=O)C2CCN(c3nc4ccccc4n(C)c3=O)CC2)cc1	inactive	
CCc1cccc(NC(=O)Cn2nc(CC)n3c(cc4cc(C)ccc43)c2=O)c1	inactive	
COc1ccccc1Nc1c2c(nc3ccc(NC(=O)/C=C/c4cc(OC)c(OC)c(OC)c4)cc13)CCCC2	inactive	
COc1cc(CNCCSc2nnnn2C)ccc1OCc1c(F)cccc1Cl	inactive	
COc1ccc(Nc2cc(Sc3ccc(OC)cc3)ncn2)cc1	22.4 µM (active)	
Cc1cccc(N2CCN(C(=O)c3ccc(Nc4nc5ccccc5n5nnnc45)cc3)CC2)c1C	inactive	
Cc1ccc(-n2c(Cc3cccs3)nnc2SCC(=O)OC(C)C)cc1	inactive	
COc1ccc([N+](=O)[O-])cc1NC(=O)COC(=O)/C=C/c1ccco1	inactive	
O=C(c1cccc(Cl)c1)N1CCN(CCc2ccncc2)CC1	inactive	
CC1=C[C@H]2Cc3cc(C)cc(C)c3S(=O)(=O)[C@@H]2C=C1	15.8 µM (active)	
Cc1cc(-c2n[nH]c(=S)n2/N=C/C(Br)=C/c2ccccc2)n[nH]1	35.5 µM (active)	
CCOC(=O)C1=C(NC(=S)NC(=O)c2ccccc2)c2ccccc2CC1(C)C	inactive	
CCOC(=O)C1CCN(c2ncnc3c2c(-c2ccccc2)cn3-c2ccc(C)cc2)CC1	inactive	
